# From the supplement of paper PMC6555819
# Test system: RARb homodimer (NR concentration 270 nM)
# Test: PBM binding z-score (relative to random genomic background probes); higher = stronger binding; sequences stand for … in GC…GCGATTGACAGCGTAGAATGAAGG
# How it was run: (§1)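 Custom Agilent 4×180K protein-binding microarrays carried double-stranded probes. Their 34-nt variable regions held direct-repeat seeds, single-nucleotide variants, half-site ablations and random human genomic background sequences. Arrays were incubated 1 h with ligand-free nuclear receptor dimers in PBS pH 7.4, 2% milk, 0.02% Triton X-100, 1 mM DTT, 0.2 mg/mL BSA and 0.4 mg/ml salmon testes DNA. Antibodies against each partner (one per run) detected binding, and scanned fluorescence was regression-normalized. Binding z-scores use random background probes as reference.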
row,Sequence,PBM binding z-score
1,ACAGACAGGTGAGTGAAGCTAACTCAGCTGGACG,-0.638
2,AGTCAAAGTTCATCTATGTAACGTAAGATATGCT,3.77
3,ATCTCTAGGTAAAAGTTCAGTGCATCCCGAGGAT,2.59
4,ATCTCTAGGTAAAGTTAGTTCAGTGAATGCAAAT,0.802
5,GCGACTGGGGCAAAGCAGGTGACCATAAGGTTGG,0.982
6,TCTTGAAGATCAAAGGTTAAGAAAGCCGAAGCCT,1.32
7,TCTAGCAGGCCGGAGGGTCACTCAAGAGGTACGG,2.33
8,CTACCAATGTGAACAAGGTCGTTGATTACTATTC,1.33
9,GCTATTAGCTGAAAGGGCAACCGAATGATTCTCG,1.53
10,CGAACTAGGTCAAGGACAGCGAATCTCCGCACGC,3.31
11,CCTACTGGGCCCTCAGGTCATTGATATCAACGTT,2
12,CATACAGGGTCAACTAGGCCAGAGTAGGGACGGC,3.62
13,GTACCAAGGTGAAAAGGTCGTTGATGAGTAGGCG,3.49
14,CGTCCAAGGTCATAGGAGGTAAGTGAAGACAGAT,3.21
15,CGAACTAGGTCATCCAGGAAAGTGAATACATTGA,2.85
16,TCTAGATGGTCACGGAGGTCACACACGACGGGTA,4.54
17,GGAACGAGGGCAAAGTTGATAGTATCTGTCGACG,1.24
18,TCTTGTAGATCAACAGGAGGTTAAGAAGGATCGA,0.431
19,TCTTGTAGATCAAAGGTTCAGAAAGCCGAAGCCT,0.917
20,CGTCCAAAGTCAGCAGGTCAGTGAAAGCGACGTG,2.43

row,Sequence,PBM binding z-score
1,CCTTACGGGTCAACGTTATAGCACGGGTGGTACG,3.19
2,TATGCAGGGTCAAAGGCCAGAGTACGAATGTCGA,3.43
3,TCATGTAGGTAATACAGGTGAAAGTCGGCATCTA,0.12
4,CAAACTAGGTCAAAGTCAAAGTCGGTTTGTGCCA,3.06
5,TCGAGTAGGATAGTCGGGGCATTCAGCCAACATA,-0.402
6,GCTCAGAGGACAAGGTCAGAGCTTTGTCCGTAGA,3.68
7,TCTACTAGGTCAACGATGGTCAGCTAATCTGCTA,3.59
8,TCTCGGAGGACACGAAGGTCACAGCTTTCCAGAG,4.54
9,CGAACGAGGGCATGATTTGATAGCAAATGCCGAT,0.522
10,TCAATTAGTTGAAGGGCAACCGACGAGTCCGTTT,1.28
11,AGTCAAAGTTCATCTAGGTAACGTGAGATATGCT,3.97
12,CGTCCTAGGTCAGCAGGTCAGTGAAAGCGACGTG,4.37
13,CAGACTAGGTCACCGGAAGGTCAAAGTCCGCATG,5.55
14,TCGAGTAGGTTACCAATGTGGCATTCAGCTTTCT,-0.0137
15,TCATATAGGTAATACAGGTGGAAGTCGGCATCTA,0.159
16,TCTAGCAGGCCAGAGGGTCACTTAAGAGGTACGG,2.71
17,TGAATGAGGCTATAAGATCAGGGAACGTTGCAAA,-0.742
18,CCTGCTAGGTCATGGTTAGCTAATCTACAGTATG,2.79
19,GCGACTGGGGCAAAGCAGGATACCATAAGGTTGG,0.194
20,TCTCGGAGGGCACGAAAGGTCAGAGCTCGACATC,5.03

# Test system: RARg:RXRa (NR concentration 270 nM, RXRa partner concentration 90 nM)
# Test: as above
# How it was run: as §1
row,Sequence,PBM binding z-score
1,ACAGACAGGTGAGTGAAGCTAACTCAGCTGGACG,-0.0417
2,AGTCAAAGTTCATCTATGTAACGTAAGATATGCT,5.2
3,ATCTCTAGGTAAAAGTTCAGTGCATCCCGAGGAT,1.85
4,ATCTCTAGGTAAAGTTAGTTCAGTGAATGCAAAT,0.673
5,GCGACTGGGGCAAAGCAGGTGACCATAAGGTTGG,0.256
6,TCTTGAAGATCAAAGGTTAAGAAAGCCGAAGCCT,2.04
7,TCTAGCAGGCCGGAGGGTCACTCAAGAGGTACGG,2.01
8,CTACCAATGTGAACAAGGTCGTTGATTACTATTC,0.629
9,GCTATTAGCTGAAAGGGCAACCGAATGATTCTCG,0.817
10,CGAACTAGGTCAAGGACAGCGAATCTCCGCACGC,3.9
11,CCTACTGGGCCCTCAGGTCATTGATATCAACGTT,1.1
12,CATACAGGGTCAACTAGGCCAGAGTAGGGACGGC,5.7
13,GTACCAAGGTGAAAAGGTCGTTGATGAGTAGGCG,4.66
14,CGTCCAAGGTCATAGGAGGTAAGTGAAGACAGAT,5.58
15,CGAACTAGGTCATCCAGGAAAGTGAATACATTGA,4.03
16,TCTAGATGGTCACGGAGGTCACACACGACGGGTA,4.93
17,GGAACGAGGGCAAAGTTGATAGTATCTGTCGACG,2.08
18,TCTTGTAGATCAACAGGAGGTTAAGAAGGATCGA,0.952
19,TCTTGTAGATCAAAGGTTCAGAAAGCCGAAGCCT,0.795
20,CGTCCAAAGTCAGCAGGTCAGTGAAAGCGACGTG,1.31

row,Sequence,PBM binding z-score
1,CCTTACGGGTCAACGTTATAGCACGGGTGGTACG,4.85
2,TATGCAGGGTCAAAGGCCAGAGTACGAATGTCGA,5.45
3,TCATGTAGGTAATACAGGTGAAAGTCGGCATCTA,0.0242
4,CAAACTAGGTCAAAGTCAAAGTCGGTTTGTGCCA,3.87
5,TCGAGTAGGATAGTCGGGGCATTCAGCCAACATA,-0.475
6,GCTCAGAGGACAAGGTCAGAGCTTTGTCCGTAGA,3.51
7,TCTACTAGGTCAACGATGGTCAGCTAATCTGCTA,4.28
8,TCTCGGAGGACACGAAGGTCACAGCTTTCCAGAG,4.52
9,CGAACGAGGGCATGATTTGATAGCAAATGCCGAT,0.771
10,TCAATTAGTTGAAGGGCAACCGACGAGTCCGTTT,0.369
11,AGTCAAAGTTCATCTAGGTAACGTGAGATATGCT,5.63
12,CGTCCTAGGTCAGCAGGTCAGTGAAAGCGACGTG,4.95
13,CAGACTAGGTCACCGGAAGGTCAAAGTCCGCATG,8.29
14,TCGAGTAGGTTACCAATGTGGCATTCAGCTTTCT,0.035
15,TCATATAGGTAATACAGGTGGAAGTCGGCATCTA,0.56
16,TCTAGCAGGCCAGAGGGTCACTTAAGAGGTACGG,2.39
17,TGAATGAGGCTATAAGATCAGGGAACGTTGCAAA,-0.102
18,CCTGCTAGGTCATGGTTAGCTAATCTACAGTATG,4.02
19,GCGACTGGGGCAAAGCAGGATACCATAAGGTTGG,0.19
20,TCTCGGAGGGCACGAAAGGTCAGAGCTCGACATC,6.01
